Molecules are shown by their SMILES. The panel holds about 83,000 compounds, 20% with a hit somewhere; the sample as a whole holds those more often.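 Activity criterion: percent growth below 10, measured after cells in 96-well plates were exposed to a single compound concentration for 48 hours.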 Unmarked numbers belong to inactive results. Calls of active or inactive are those of the source.

Drawing on PubChem BioAssay (NCI), this text covers growth for 8 compounds.

Common to all, as to assay: NCI-60 one-dose screen, 48 h (100 = growth as untreated, 0 = no growth, -100 = all killed)
Conditions in all cases: 10 µM unless noted

Experiment [1] concerns HCT-15 colon.
Experiment [2] relates to HT29 colon.
The test system of experiment [3] is SNB-75 CNS.
For experiment [4], the system named is SNB-19 CNS.
For experiment [5], the system named is U251 CNS.
Experiment [6] relates to PC-3 prostate.
Experiment [7] deals with SK-MEL-5 melanoma.
The test system of experiment [8] is UACC-62 melanoma.
Experiment [9] has as its system LOX IMVI melanoma.
Experiment [10] has as its system SK-MEL-28 melanoma.
Experiment [11] concerns SK-MEL-2 melanoma.
Experiment [12] deals with EKVX NSCLC.
Experiment [13] has as its system SN12C renal.
The test system of experiment [14] is UO-31 renal.
Experiment [15] has as its system TK-10 renal.
The test system of experiment [16] is ACHN renal.
In experiment [17] the test system is CAKI-1 renal.
Experiment [18] deals with A498 renal.
The subject of experiment [19] is CCRF-CEM leukemia.
For experiment [20], the system named is MOLT-4 leukemia.

For `COc1ccc(NC(=O)c2sc3nc(C)c(C(=O)CCc4cccc(OC)c4)cc3c2N)cc1`, the growth was 46.7% in experiment [1]; 67.4% in [2]; 65.7% in experiment [3]; 73.5% in [4]; 78.3% in [5]; 79.5% in experiment [6]. For the same compound, the growth in experiment [7] is 61.9%; in experiment [8], 63.7%; in experiment [9], 75.4%; in experiment [10], 83%; in [11], 53.2%; in experiment [12] it was 82.8%. Further, the growth in [13] was 73%; in [14], 51%; in experiment [15] it was 85.4%; in experiment [16], 95.2%; in [17], 71%; in [18], 19.2%. Besides, the growth in experiment [19] is 65.4%; in experiment [20], 48.1%.

Regarding `CCC(C)N(CCNc1cc(OC)cc2cccnc12)CCC(C)C` (centres undefined), the growth was 76.6% in experiment [1]; 55.6% in experiment [2]; 100% in experiment [3]; 96.2% in [4]; 84% in experiment [5]; 79.3% in experiment [6]. The growth in experiment [7] was 95.2%; in experiment [8], 94.2%; in [9] it was 86%; in experiment [10], 99.7%; in experiment [11] it was 90%; in experiment [12], 92.2%. The growth was 93.5% in experiment [13]; 77.8% in experiment [14]; 96.7% in experiment [15]; 75.2% in [16]; 90.8% in experiment [17]; 72.9% in [18]. Besides, the growth in [19] is 109%; in [20], 83.9%.

As to `C/C(=C(/c1ccccc1)c1ccc(OCC(O)CNCCN2CCOCC2)cc1)c1ccccc1` (centres undefined), the growth is 4.47% (active) in experiment [1]; 3.2% (active) in experiment [2]; 65.8% in [3]; 91.2% in experiment [4]; 32.6% in [5]; 65.4% in [6]. Also, the growth in [7] was 29%; in experiment [8], 62.8%; in experiment [9], 18.7%; in experiment [10], -86.2% (active); in experiment [11], 94.9%; in experiment [12], 82.8%. The growth in experiment [13] is 76.1%; in [14], 69.2%; in experiment [15], 73.5%; in experiment [16], 81.4%; in experiment [17] it was 67.9%; in [18] it was 79.9%. Besides, the values for the growth in experiment [19] and in experiment [20] were 56.5% and 41%, respectively.

Take `COc1cc(C2CC(c3cccc(Nc4ccncc4)c3)=NN2C(C)=O)cc(OC)c1OC` (centres undefined): the growth in experiment [1] is 98%; in experiment [2] it was 78.5%; in [3], 67.4%; in [4], 93%; in experiment [5], 91.5%; in experiment [6] it was 84.2%. For the same compound, the growth is 89.9% in experiment [7]; 93.9% in experiment [8]; 85.3% in experiment [9]; 96.6% in [10]; 99.1% in [11]; 87.5% in [12]. The growth in experiment [13] was 94%; in experiment [14] it was 89.1%; in experiment [15], 97.7%; in [16], 99.5%; in experiment [17], 78.9%; in [18], 94.1%. The growth in experiment [19] is 92.7%; in experiment [20] it was 84.4%.

For the compound `c1ccc(C2CC(c3cccc(Nc4ccncc4)c3)=NN2c2ccccc2)cc1` (centres undefined), the growth was -15.7% (active) in experiment [1]; 1.62% (active) in experiment [2]; 77.3% in experiment [3]; 89.1% in experiment [4]; 25.6% in experiment [5]; 54.5% in [6]. For the same compound, the growth is 75.3% in [7]; 96.8% in experiment [8]; 43.7% in experiment [9]; -56.2% (active) in experiment [10]; 103% in [11]; 91.4% in [12]. The growth in experiment [13] was 77.9%; in experiment [14], 70.3%; in experiment [15] it was 98.9%; in experiment [16], 90.1%; in experiment [17] it was 61.8%; in experiment [18], 83.2%. In addition, the growth in [19] is 56.9%; in [20], 18%.

Regarding `COc1ccc(NS(=O)(=O)c2ccc(C)cc2)c([N+](=O)[O-])c1`, the growth was 107% in [1]; 107% in experiment [2]; 105% in experiment [3]; 102% in experiment [4]; 93.3% in [5]; 97.5% in experiment [6]. The growth was 96.8% in [7]; 86% in [8]; 95.2% in experiment [9]; 107% in experiment [10]; 110% in experiment [11]; 101% in experiment [12]. The growth in [13] is 88.2%; in experiment [14], 86.3%; in experiment [15] it was 99.7%; in [16] it was 95.4%; in experiment [17], 98.2%; in experiment [18], 80%. The results for the growth in [19] and in experiment [20] were 97% and 96.3%, respectively.

For `COc1ccc(Cn2nc(-c3ccccc3)c3c2CCc2cnoc2-3)cc1`, the growth in experiment [1] was 67.6%; in experiment [2], 84%; in experiment [3], 65.5%; in [4] it was 82.2%; in experiment [5] it was 78%; in experiment [6], 52.9%. The growth was 74.5% in experiment [7]; 51.5% in experiment [8]; 72.8% in [9]; 84.8% in experiment [10]; 111% in experiment [11]; 65.9% in experiment [12]. Further, the growth was 76.8% in experiment [13]; 70% in experiment [14]; 105% in [15]; 81.4% in experiment [16]; 66.3% in [17]; 58.7% in experiment [18]. Besides, the growth in experiment [19] was 67.8%; in experiment [20] it was 52.7%.

`COc1cc2ncnc(Nc3ccc(C(=O)/C=C/c4ccc(C(F)(F)F)cc4F)cc3)c2cc1OC`: the growth in [1] is 104%; in experiment [2], 98.8%; in [3] it was 87.7%; in [4], 98.2%; in [5], 85.4%; in experiment [6] it was 83%. The growth in experiment [7] was 104%; in experiment [8] it was 100%; in [9], 92%; in [10] it was 109%; in [11], 105%; in [12], 90%. Further, the growth was 101% in experiment [13]; 75.4% in experiment [14]; 110% in [15]; 92.3% in experiment [16]; 88.2% in experiment [17]; 97.4% in experiment [18]. Also, the growth in experiment [19] is 83.8%.
